This note sets out measurements from PMC7862700, “An all-to-all approach to the identification of sequence-specific readers for epigenetic DNA modifications on cytosine”.

Common to all, as to assay: DAPPL (digital affinity profiling via proximity ligation, sequencing); 10 mM Tris-HCl pH 7.5, 50 mM NaCl, 1 mM DTT, 4% glycerol, room temperature, 30 min; GST-TFs on glutathione beads, 16-mer random dsDNA library, 0.1% formaldehyde crosslink after washing; high values mean tight binding
The target of assay [1] is T1, FEV (Homo sapiens, UniProt Q99581 1-238).
T1 sequence: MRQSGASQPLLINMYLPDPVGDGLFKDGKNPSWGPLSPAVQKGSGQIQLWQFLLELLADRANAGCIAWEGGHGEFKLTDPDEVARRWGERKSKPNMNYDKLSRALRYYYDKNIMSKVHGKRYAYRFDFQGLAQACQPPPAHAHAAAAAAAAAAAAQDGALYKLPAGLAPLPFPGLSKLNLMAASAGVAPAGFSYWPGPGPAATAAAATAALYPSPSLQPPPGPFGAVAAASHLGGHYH
Conditions: protein: recombinant; tags: N-terminal GST; dsDNA, one strand shown. Summed up: (§1)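 Human transcription factors were made in yeast as GST fusions, captured on glutathione beads and barcoded with DNA. With a tag-only sample included, the pool was incubated with 200 nmole of a random double-stranded 16-mer DNA library in Tris/NaCl/DTT/glycerol buffer at room temperature for 30 min, then crosslinked with 0.1% formaldehyde after washing, ligated by proximity, amplified and sequenced. For binding signal, each hexamer's read frequency for a factor is divided by its frequency for the tag-only sample.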

Assay [2] concerns the target ETV5 (Homo sapiens, UniProt P41161 1-510). Conditions: protein: recombinant; tags: N-terminal GST; dsDNA, one strand shown. Summed up:
as §1

In assay [3] the target is HSF1 (Homo sapiens, UniProt Q00613 1-529). Conditions: protein: recombinant; tags: N-terminal GST; chain copies: 3; dsDNA, one strand shown. The gist of the method: as §1
For assay [4], the target named is T2, SPIC (Homo sapiens, UniProt Q8N5J4 1-248).
T2 sequence: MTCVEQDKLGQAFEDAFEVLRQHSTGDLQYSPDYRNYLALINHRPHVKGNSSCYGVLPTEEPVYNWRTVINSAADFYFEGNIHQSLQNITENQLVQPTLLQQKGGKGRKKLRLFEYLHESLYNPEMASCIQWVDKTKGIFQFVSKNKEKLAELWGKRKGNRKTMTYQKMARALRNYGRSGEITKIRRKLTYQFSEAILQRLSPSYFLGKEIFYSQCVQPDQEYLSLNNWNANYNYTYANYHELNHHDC
Conditions: protein: recombinant; tags: N-terminal GST; dsDNA, one strand shown. Summed up:
as §1

Assay [5] concerns the target ELF4 (Homo sapiens, UniProt Q99607 1-663). Particulars: protein: recombinant; tags: N-terminal GST; dsDNA, one strand shown. Summed up:
as §1

Assay [6] concerns the target T3, ELK4 (Homo sapiens, UniProt P28324-2 1-405).
T3 sequence: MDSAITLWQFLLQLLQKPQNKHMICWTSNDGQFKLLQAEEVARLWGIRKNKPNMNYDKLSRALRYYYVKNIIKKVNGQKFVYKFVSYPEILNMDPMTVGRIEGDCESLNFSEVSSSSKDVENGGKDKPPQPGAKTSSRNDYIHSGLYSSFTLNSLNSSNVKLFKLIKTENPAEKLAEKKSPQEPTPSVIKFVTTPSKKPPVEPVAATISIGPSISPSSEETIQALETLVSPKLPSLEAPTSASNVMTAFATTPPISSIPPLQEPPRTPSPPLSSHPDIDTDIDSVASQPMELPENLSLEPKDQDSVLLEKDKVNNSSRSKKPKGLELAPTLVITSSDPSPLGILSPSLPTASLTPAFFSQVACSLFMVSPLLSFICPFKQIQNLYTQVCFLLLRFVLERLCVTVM
Particulars: protein: recombinant; tags: N-terminal GST; dsDNA, one strand shown. The gist of the method: as §1

Assay [7] deals with T4, ETV2 (Homo sapiens, UniProt O00321 1-342).
T4 sequence: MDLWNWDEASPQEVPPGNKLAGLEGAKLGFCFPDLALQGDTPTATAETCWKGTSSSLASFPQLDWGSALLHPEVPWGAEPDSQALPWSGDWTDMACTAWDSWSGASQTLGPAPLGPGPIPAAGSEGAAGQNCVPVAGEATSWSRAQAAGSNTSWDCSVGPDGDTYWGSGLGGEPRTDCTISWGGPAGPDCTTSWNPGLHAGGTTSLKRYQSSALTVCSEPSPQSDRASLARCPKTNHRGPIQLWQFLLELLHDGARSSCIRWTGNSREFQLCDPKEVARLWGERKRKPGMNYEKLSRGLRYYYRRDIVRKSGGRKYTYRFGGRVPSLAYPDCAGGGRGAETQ
Particulars: protein: recombinant; tags: N-terminal GST; dsDNA, one strand shown. The gist of the method: as §1

Assay [8] addresses T5, ELF3 (Homo sapiens, UniProt P78545 1-371).
T5 sequence: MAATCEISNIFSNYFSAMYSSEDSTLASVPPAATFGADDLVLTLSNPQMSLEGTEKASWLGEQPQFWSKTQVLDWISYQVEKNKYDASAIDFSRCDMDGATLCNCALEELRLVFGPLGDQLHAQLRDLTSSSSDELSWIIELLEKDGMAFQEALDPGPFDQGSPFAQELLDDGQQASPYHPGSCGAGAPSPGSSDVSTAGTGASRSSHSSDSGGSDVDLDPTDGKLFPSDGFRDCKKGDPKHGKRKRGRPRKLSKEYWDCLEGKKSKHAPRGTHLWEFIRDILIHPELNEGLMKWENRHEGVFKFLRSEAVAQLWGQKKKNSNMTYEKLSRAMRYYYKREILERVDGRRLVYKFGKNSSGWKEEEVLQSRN
Particulars: protein: recombinant; tags: N-terminal GST; dsDNA, one strand shown. The gist of the method: as §1

The target in assay [9] is CRX (Homo sapiens, UniProt O43186 1-299). Conditions: protein: recombinant; tags: N-terminal GST; dsDNA, one strand shown. The gist of the method:
as §1

The target of assay [10] is ETV1 (Homo sapiens, UniProt P50549 1-477). Conditions: protein: recombinant; tags: N-terminal GST; dsDNA, one strand shown. The gist of the method:
as §1

Assay [11] addresses T6, ERF (Homo sapiens, UniProt P50548 1-548).
T6 sequence: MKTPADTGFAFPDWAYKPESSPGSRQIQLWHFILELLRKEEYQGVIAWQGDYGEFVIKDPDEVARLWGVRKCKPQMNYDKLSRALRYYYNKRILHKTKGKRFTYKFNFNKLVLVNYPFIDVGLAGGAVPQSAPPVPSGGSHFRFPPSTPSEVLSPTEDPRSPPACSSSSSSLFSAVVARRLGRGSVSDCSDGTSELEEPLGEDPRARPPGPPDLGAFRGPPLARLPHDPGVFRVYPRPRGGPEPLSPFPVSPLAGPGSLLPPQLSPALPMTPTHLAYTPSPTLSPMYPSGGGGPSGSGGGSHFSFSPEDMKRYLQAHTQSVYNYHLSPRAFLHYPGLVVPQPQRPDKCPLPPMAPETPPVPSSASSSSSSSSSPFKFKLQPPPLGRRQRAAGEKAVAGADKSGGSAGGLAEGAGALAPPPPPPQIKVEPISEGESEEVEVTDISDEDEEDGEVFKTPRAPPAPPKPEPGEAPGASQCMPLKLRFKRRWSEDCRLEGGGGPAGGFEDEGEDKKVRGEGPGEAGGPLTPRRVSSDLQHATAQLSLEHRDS
Conditions: protein: recombinant; tags: N-terminal GST; dsDNA, one strand shown. Summed up:
as §1

Assay [12] concerns the target T7, ETV3L (Homo sapiens, UniProt Q6ZN32 1-361).
T7 sequence: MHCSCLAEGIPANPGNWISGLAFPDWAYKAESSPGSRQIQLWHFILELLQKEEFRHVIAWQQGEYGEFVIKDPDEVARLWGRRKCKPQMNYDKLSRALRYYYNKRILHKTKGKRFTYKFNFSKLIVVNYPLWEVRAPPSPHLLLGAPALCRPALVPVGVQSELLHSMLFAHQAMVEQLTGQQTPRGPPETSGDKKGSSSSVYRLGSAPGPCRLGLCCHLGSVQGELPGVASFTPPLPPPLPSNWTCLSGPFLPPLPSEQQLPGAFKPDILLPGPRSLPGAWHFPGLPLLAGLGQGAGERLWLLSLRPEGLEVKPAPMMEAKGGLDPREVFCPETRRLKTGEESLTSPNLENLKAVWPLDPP
Conditions: protein: recombinant; tags: N-terminal GST; dsDNA, one strand shown. The gist of the method:
as §1

In assay [13] the target is T8, ETS2 (Homo sapiens, UniProt P15036 1-469).
T8 sequence: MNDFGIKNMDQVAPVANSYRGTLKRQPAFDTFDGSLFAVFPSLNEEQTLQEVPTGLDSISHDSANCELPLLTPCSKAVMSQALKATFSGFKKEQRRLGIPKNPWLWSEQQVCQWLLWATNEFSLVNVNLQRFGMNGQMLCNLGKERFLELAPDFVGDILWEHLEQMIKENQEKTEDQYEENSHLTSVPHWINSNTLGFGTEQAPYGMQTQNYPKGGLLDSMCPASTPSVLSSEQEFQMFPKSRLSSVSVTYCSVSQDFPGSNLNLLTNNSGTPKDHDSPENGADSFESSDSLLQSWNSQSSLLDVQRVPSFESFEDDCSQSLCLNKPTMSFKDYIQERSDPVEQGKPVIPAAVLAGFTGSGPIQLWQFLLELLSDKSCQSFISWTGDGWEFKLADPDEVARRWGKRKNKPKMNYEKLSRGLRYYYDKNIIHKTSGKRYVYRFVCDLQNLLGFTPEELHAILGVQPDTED
Conditions: protein: recombinant; tags: N-terminal GST; dsDNA, one strand shown. The gist of the method: as §1

For assay [14], the target named is T9, SPDEF (Homo sapiens, UniProt O95238 1-335).
T9 sequence: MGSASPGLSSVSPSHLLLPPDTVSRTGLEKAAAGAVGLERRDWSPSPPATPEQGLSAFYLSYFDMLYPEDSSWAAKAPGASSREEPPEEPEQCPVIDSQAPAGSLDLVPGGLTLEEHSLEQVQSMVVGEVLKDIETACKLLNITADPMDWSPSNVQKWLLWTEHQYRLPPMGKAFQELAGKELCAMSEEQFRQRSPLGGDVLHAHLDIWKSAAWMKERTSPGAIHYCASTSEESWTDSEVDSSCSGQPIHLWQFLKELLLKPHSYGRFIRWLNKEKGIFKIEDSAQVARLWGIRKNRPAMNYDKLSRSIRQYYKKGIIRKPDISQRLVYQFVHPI
Conditions: protein: recombinant; tags: N-terminal GST; dsDNA, one strand shown. Summed up: as §1

In assay [15] the target is T10, ETV7 (Homo sapiens, UniProt Q9Y603 1-341).
T10 sequence: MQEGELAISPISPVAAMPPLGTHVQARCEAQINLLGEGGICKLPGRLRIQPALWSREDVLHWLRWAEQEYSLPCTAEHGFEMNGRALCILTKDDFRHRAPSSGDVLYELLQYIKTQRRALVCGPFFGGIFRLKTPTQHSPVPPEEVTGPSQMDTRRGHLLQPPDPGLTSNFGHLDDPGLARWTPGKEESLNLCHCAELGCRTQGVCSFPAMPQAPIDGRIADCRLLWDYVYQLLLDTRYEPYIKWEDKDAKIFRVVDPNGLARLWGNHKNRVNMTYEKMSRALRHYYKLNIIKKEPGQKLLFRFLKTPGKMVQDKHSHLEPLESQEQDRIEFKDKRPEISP
Particulars: protein: recombinant; tags: N-terminal GST; dsDNA, one strand shown. The gist of the method:
as §1

In assay [16] the target is T11, ELF5 (Homo sapiens, UniProt Q9UKW6-2 1-255).
T11 sequence: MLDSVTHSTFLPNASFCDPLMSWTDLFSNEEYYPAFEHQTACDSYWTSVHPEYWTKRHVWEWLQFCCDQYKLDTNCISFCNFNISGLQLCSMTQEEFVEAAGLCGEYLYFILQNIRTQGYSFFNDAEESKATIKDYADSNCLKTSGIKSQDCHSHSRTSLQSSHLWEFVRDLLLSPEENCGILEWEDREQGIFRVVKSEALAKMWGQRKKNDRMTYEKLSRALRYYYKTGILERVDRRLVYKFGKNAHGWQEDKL
Particulars: protein: recombinant; tags: N-terminal GST; dsDNA, one strand shown. Summed up:
as §1

For assay [17], the target named is T12, ETV3 (Homo sapiens, UniProt P41162-2 1-143).
T12 sequence: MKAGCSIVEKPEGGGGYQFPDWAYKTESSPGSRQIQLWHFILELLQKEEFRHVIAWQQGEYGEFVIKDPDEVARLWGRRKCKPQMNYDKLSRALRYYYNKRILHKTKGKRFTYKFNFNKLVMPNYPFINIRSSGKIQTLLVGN
Particulars: protein: recombinant; tags: N-terminal GST; dsDNA, one strand shown. The gist of the method:
as §1

Assay [18] addresses ETV6 (Homo sapiens, UniProt P41212 1-452). Conditions: protein: recombinant; tags: N-terminal GST; dsDNA, one strand shown. Summed up:
as §1

Chain of ETV1 (P50549 whole entry): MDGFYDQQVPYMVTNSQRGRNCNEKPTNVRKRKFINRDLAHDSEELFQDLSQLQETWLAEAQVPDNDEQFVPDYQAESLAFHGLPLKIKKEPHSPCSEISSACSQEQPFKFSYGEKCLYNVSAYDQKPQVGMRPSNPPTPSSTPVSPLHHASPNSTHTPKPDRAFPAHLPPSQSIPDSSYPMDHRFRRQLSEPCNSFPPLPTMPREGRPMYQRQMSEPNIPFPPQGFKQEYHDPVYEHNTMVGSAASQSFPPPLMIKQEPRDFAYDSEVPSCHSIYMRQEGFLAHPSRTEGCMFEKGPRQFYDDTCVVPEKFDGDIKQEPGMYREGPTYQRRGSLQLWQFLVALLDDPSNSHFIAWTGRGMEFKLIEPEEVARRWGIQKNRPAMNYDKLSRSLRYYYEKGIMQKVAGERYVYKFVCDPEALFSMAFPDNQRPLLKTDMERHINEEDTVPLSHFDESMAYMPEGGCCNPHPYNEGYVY
Chain of HSF1 (Q00613 whole entry): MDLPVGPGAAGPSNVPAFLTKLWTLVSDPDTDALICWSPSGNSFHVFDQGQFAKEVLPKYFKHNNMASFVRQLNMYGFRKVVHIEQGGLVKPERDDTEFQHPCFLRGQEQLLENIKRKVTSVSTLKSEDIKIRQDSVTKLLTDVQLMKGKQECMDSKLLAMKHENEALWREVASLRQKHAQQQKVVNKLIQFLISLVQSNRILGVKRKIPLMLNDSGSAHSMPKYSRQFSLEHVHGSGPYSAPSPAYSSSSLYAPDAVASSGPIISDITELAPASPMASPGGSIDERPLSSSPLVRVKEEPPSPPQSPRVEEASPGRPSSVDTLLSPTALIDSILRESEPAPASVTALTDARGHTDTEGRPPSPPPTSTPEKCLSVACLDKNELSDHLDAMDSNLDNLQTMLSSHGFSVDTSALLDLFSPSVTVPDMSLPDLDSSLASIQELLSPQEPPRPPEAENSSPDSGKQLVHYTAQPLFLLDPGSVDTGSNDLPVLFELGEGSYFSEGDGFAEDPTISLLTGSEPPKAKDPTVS
Chain of ETV6 (P41212 whole entry): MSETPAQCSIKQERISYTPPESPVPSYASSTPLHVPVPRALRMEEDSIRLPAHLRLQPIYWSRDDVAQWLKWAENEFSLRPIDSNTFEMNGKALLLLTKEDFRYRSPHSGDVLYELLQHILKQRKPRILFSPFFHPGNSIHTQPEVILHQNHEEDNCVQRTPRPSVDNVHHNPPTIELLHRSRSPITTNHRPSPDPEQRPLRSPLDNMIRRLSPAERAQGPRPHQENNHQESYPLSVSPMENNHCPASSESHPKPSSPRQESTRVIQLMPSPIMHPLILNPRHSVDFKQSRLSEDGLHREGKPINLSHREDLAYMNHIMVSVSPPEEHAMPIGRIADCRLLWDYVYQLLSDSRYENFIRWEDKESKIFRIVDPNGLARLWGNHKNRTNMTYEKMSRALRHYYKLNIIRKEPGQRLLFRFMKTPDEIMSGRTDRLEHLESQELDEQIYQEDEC
Chain of CRX (O43186 whole entry): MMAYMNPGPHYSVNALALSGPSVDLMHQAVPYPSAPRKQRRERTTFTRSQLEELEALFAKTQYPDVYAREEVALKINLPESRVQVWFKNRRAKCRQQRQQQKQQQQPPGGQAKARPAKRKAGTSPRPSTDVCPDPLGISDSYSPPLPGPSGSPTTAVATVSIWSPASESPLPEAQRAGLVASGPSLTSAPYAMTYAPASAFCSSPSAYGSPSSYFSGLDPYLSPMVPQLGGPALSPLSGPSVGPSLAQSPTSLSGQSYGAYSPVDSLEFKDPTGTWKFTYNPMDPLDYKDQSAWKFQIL
Chain of ETV5 (P41161 whole entry): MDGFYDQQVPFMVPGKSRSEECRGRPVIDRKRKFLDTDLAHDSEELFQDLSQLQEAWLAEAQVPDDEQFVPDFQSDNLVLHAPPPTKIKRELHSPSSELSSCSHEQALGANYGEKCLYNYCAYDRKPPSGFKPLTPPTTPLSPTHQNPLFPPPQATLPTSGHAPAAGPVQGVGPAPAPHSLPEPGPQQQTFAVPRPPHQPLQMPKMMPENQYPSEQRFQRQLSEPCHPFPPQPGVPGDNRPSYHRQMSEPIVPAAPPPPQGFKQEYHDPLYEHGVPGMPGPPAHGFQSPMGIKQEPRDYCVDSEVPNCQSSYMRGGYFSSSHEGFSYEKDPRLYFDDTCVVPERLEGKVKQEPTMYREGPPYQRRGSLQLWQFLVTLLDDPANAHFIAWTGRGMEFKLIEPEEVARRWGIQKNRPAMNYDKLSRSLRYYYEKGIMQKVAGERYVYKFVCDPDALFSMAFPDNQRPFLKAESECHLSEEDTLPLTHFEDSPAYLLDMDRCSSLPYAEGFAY
Chain of ELF4 (Q99607 whole entry): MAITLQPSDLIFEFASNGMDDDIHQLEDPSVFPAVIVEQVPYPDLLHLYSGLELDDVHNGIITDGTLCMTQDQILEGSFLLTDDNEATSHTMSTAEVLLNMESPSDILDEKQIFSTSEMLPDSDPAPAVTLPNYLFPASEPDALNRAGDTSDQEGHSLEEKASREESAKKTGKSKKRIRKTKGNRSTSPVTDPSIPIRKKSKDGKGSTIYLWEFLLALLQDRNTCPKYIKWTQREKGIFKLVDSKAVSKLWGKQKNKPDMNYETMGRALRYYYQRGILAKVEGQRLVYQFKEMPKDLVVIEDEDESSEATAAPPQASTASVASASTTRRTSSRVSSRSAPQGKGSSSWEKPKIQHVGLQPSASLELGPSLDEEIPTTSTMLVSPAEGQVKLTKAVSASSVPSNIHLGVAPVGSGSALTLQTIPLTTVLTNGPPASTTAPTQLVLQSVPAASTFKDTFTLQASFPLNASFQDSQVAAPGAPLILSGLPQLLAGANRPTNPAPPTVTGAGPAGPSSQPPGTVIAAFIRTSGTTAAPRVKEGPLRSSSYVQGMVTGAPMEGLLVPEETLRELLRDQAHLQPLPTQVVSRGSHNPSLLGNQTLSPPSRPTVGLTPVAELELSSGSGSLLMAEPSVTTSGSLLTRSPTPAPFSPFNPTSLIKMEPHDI

For ATCCTG, the binding signal in [1] was 1.46 fold enrichment (6-mer frequency, TF over GST control); in [2], 1.71 fold enrichment (6-mer frequency, TF over GST control); in assay [3], 1.33 fold enrichment (6-mer frequency, TF over GST control); in [4] it was 1.19 fold enrichment (6-mer frequency, TF over GST control); in [5], 1.35 fold enrichment (6-mer frequency, TF over GST control); in assay [6], 1.33 fold enrichment (6-mer frequency, TF over GST control). The binding signal in [7] was 1.42 fold enrichment (6-mer frequency, TF over GST control); in [8], 1.35 fold enrichment (6-mer frequency, TF over GST control); in [9], 1.55 fold enrichment (6-mer frequency, TF over GST control); in [10] it was 1.43 fold enrichment (6-mer frequency, TF over GST control); in assay [11] it was 1.28 fold enrichment (6-mer frequency, TF over GST control); in assay [12], 1.49 fold enrichment (6-mer frequency, TF over GST control). Further, the binding signal was 1.56 fold enrichment (6-mer frequency, TF over GST control) in assay [13]; 2.47 fold enrichment (6-mer frequency, TF over GST control) in assay [14]; 1.51 fold enrichment (6-mer frequency, TF over GST control) in assay [15]; 1.84 fold enrichment (6-mer frequency, TF over GST control) in assay [16]; 1.61 fold enrichment (6-mer frequency, TF over GST control) in [17]; 1.48 fold enrichment (6-mer frequency, TF over GST control) in assay [18].
